Most compounds without a hit are left out; they make up all but 1.6% or so of the library.
KCNQ2 pot: potentiators of rat KCNQ2 potassium channel; Potassium voltage-gated channel subfamily KQT member 2 (Rattus norvegicus), O88943; CHO-K1 KCNQ2, FluxOR thallium flux fluorescence; hits give high values; B-score at 10 µM; 310,000 tested, 0.54% active; AID 2239, 2010;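 active = fluorescence ratio B-score at least 3 SD of library B-scores, with initial fluorescence B-score within 3 of them, cut at about 5.3 in these data; same plate scores as AID 2156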;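 also: B-score of peak minus minimum over baseline fluorescence ratio after K+ and Tl+ stimulus; positive B-score means potentiation of KCNQ2 with more thallium influx and brighter signal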
Target sequence (O88943 whole entry, looked up): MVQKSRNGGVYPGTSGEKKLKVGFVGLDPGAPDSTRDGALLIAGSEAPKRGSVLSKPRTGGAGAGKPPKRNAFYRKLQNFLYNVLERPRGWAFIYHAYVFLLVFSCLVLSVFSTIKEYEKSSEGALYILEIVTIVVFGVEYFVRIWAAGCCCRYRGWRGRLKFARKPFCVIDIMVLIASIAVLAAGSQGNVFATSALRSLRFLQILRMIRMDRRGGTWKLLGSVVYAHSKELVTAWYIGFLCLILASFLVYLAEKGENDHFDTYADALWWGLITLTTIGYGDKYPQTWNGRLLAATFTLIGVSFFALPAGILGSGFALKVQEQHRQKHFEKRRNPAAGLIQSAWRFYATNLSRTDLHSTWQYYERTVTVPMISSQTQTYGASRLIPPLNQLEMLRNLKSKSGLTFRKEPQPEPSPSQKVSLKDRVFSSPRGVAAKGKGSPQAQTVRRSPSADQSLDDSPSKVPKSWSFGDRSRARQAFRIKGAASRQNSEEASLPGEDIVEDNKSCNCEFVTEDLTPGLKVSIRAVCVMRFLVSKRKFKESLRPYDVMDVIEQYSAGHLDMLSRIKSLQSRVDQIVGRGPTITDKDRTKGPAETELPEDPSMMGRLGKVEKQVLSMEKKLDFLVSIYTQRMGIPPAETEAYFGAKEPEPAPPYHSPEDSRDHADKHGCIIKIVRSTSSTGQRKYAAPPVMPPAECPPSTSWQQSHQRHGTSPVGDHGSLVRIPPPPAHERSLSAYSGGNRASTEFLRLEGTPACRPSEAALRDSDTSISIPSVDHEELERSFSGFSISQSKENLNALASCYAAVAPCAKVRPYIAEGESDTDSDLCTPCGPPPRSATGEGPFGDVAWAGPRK
KCNQ2 inh: rat KCNQ2 potassium channel inhibitors, primary screen, cell-based, CHO-K1, FluxOR thallium flux, B-score; B-score at 10 µM; 20 min; hits give low values; 310,000 tested, 1.1% active; AID 2156, 2009;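 active = fluorescence ratio B-score at most minus 3 library SDs, with starting brightness B-score within 2 library SDs, cut at about -5.5 in these data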
KCNQ2 block conf: rat KCNQ2 potassium channel inhibitors, confirmation, cell-based, thallium flux | KCNQ2-expressing cells, inhibition; hits give low values | 1,000 tested, 57% active | AID 493025, 2011 | activity change, negative = inhibition, % at 10 µM | shares compounds with KCNQ2 inh
KCNQ1 spec: human KCNQ1 channel inhibition, counter-screen for KCNQ2 inhibitor project, cell-based, FluxOR thallium flux | shares compounds with KCNQ2 inh | KCNQ1-expressing cells, FluxOR thallium flux fluorescence; hits give low values | 1,000 tested, 15% active | activity change, negative = inhibition, % at 10 µM | AID 493026, 2011;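 active = activity change at least 3 SD of negative controls below their mean in both duplicate wells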;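 also: CHO cells stably transfected with KCNQ1 and depolarized by potassium stimulus; peak minus minimum fluorescence over baseline after thallium addition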
CHO parental ctr: thallium flux change in parental CHO cells, counter-screen for KCNQ2 inhibitor project; shares compounds with KCNQ2 inh; hits give low values; activity change, % at 10 µM; 1,000 tested, 14% active; AID 493029, 2011
KCNQ2 inh confirm: rat KCNQ2 channel inhibitors, confirmation, cell-based, automated patch clamp, single concentration; shares compounds with KCNQ2 inh; KCNQ2-expressing cells, automated patch clamp current; calls only at 10 µM; 550 tested, 49% active; AID 588531, 2011
A number is an active result; - = inactive; . = not tested or not shown; + = active, no number. Unless noted, no rule for the calls is given here.

SMILES	KCNQ2 pot	KCNQ2 inh	KCNQ2 block conf	KCNQ1 spec	CHO parental ctr	others
Cc1ccc(-n2c(-c3ccc(Br)cc3)c[n+]3c2CCc2ccc4cccnc4c2-3)cc1	-	-12	-45%	-36%	-30%
COc1ccccc1N1CCN(c2nc(C)nc3c2oc2ccccc23)CC1	-	-6.9	-	-	-
Oc1ccccc1OCc1nc2ccccc2s1	.	-	.	.	.
CCOc1cc(-c2nc3ccccn3c2NCC2CCCO2)ccc1O (centres undefined)	-	-9.6	-	-	-
COc1ccc(N(CC(=O)N2CCc3ccccc3C2)S(=O)(=O)c2ccccc2)cc1	.	-	.	.	.
Cc1cc(C)c2[nH]c(O)c(N=NC(=S)NCC3CCCO3)c2c1 (centres undefined)	-	-	.	.	.
Cc1cc(C)c(S(=O)(=O)NCc2ccc3c(c2)OCO3)cc1C	.	-	.	.	.
CC(NC(=O)c1cccs1)C(S)c1ccccc1 (centres undefined)	-	-11	-	-	-
COc1cc(NC(=S)NCCc2c[nH]c3ccccc23)c(OC)cc1Cl	.	-	.	.	.
c1ccc(CCNc2nc(-c3ccncc3)nc3ccccc23)cc1	.	-	.	.	.
CCCCc1c(C(=O)O)cc(OC)cc1C(=O)O	-	-	.	.	.
Cc1ccc(/C=C/C(=O)c2ccc(C)cc2)cc1	.	-	.	.	.
C#C[C@]1(O)CCC2C3CCC4=CC(=O)CC[C@@H]4C3CC[C@@]21C (some centres undefined)	.	-	.	.	.
CCN(CCCn1c(SCC#N)nc2ccccc2c1=O)c1ccccc1	-	-8.8	-	-	-
CCN(CC(=O)NCc1ccc(F)cc1)C(=O)CN1CCN(c2cc(Cl)ccc2C)CC1	-	-9.5	-26%	-	-	KCNQ2 inh confirm=+
COc1cc2c(cc1OC)C(CSc1ccccc1C(=O)O)=NC(C)(C)C2	.	-	.	.	.
COc1ccc(OCC(O)CNCCOc2ccccc2OC)c(C(C)(C)C)c1 (centres undefined)	.	-	.	.	.
COc1ccccc1C(=O)NNC(=O)c1ccc(F)cc1	.	-	.	.	.
CC1=C(C(=O)NCc2ccc3c(c2)OCO3)C2(CCC(C)CC2)OC1=O (centres undefined)	-	-9.4	-	-	-
CCN(CC)CCC(=O)c1ccc(F)cc1	-	-9	-36%	-	-	KCNQ2 inh confirm=-
O=C(Nc1ccc(-n2cnnn2)cc1)C1CCC1	.	-	.	.	.
COc1ccc(-c2[nH]n(-c3ccc([N+](=O)[O-])cc3)c(=O)c2C=NCCN2CCNCC2)cc1	.	-	.	.	.
COc1cccc(N2CCN(C(=O)c3cccc(N4C(=O)NC5CC4(C)Oc4c(OC)cccc45)c3)CC2)c1 (centres undefined)	-	-	.	.	.
CCN(CC(=O)NCc1ccc(Cl)cc1)C(=O)CSc1cc(C)ccc1C	-	-8.2	-22%	-	-	KCNQ2 inh confirm=+
CCCCN(C(=O)c1ccco1)C1CCS(=O)(=O)C1 (centres undefined)	.	-	.	.	.
SMILES	KCNQ2 pot	KCNQ2 inh	KCNQ2 block conf	KCNQ1 spec	CHO parental ctr	others
COc1ccc(OC2CCN(S(=O)(=O)c3cccc(F)c3)CC2)cc1	.	-	.	.	.
CN(C)c1oc(-c2ccccc2Cl)nc1P(=O)(c1ccccc1)c1ccccc1	-	-9.5	-39%	-31%	-24%	KCNQ2 inh confirm=+
COc1ccc(CNC(=O)CN(Cc2ccc(C)cc2)S(=O)(=O)c2ccc(Cl)cc2)cc1	-	-6.67	-	-	-
O=C(c1cc(-c2cccc(Br)c2)nc2ccccc12)N1CCCC1	.	-	.	.	.
CCOC(=O)CN(c1cc([N+](=O)[O-])ccc1OC)S(C)(=O)=O	-	-	.	.	.
COC(=O)N(NC(=O)C(O)(c1ccccc1)c1ccccc1)c1ccccc1	-	-6.99	-	-	-
COc1cc(NC(=S)N2CCN(C(=O)C3CCCO3)CC2)c(OC)cc1Cl (centres undefined)	-	-	.	.	.
O=C1c2oc3ccc(Cl)cc3c(=O)c2C(c2cccc(Br)c2)N1CCO (centres undefined)	-	-11	-	-	-
CCN1/C(=C/C=C/c2sc3ccccc3[n+]2CC)Sc2ccccc21	-	-6.9	-	-	-
Cc1cccc(NC(=O)CSCC(=O)Nc2sccc2C#N)c1	-	-	.	.	.
CC1CCN(c2nc(CN3CCCCC3)nc3scc(-c4ccccc4)c23)CC1	.	-	.	.	.
CCc1ccc(NC(=O)C(C)OC(=O)c2ccc(N3CCCC3)c([N+](=O)[O-])c2)cc1 (centres undefined)	.	-	.	.	.
COc1ccc(CNC(=O)C(c2cccs2)N(Cc2ccco2)C(=O)Cc2cccs2)cc1 (centres undefined)	-	-14	-29%	-	-	KCNQ2 inh confirm=+
Cc1cc(NS(=O)(=O)c2ccc(NC(=O)CCCOc3ccccc3C)cc2)no1	-	-	.	.	.
OCCC1CN(Cc2cc(F)ccc2-n2cccn2)CCN1C1CCCC1 (centres undefined)	.	-	.	.	.
COCCn1c(SCC(=O)Nc2cc(C)on2)nnc1C(C)C	-	-	.	.	.
COc1cc(OC)c2c(-c3ccccc3)cc(=O)oc2c1C(CCN1CCCC(C)C1)c1ccc(N(C)C)cc1 (centres undefined)	.	-	.	.	.
C/C(=N\Nc1ccc([N+](=O)[O-])cc1)c1ccc(N)cc1	.	-	.	.	.
Cc1cccc(-c2cc(C(=O)N3CCCc4ccccc43)c3ccccc3n2)c1	-	-6.8	-40%	-42%	-34%	KCNQ2 inh confirm=-
Cc1cc(C(=O)NNC(=O)CN2C(=O)NC(C)(c3ccccc3)C2=O)c(C)o1 (centres undefined)	.	-	.	.	.
CC1CCc2sc(C(=O)NNC(=S)NCC3CCCO3)cc2C1 (centres undefined)	-	-	.	.	.
CCc1ccc(OCC(=O)Nc2nnc(C3CCCC3)s2)cc1	-	-	.	.	.
CC(=O)c1cccc(NC(=O)C(C)OC(=O)CCCN=C2NS(=O)(=O)c3ccccc32)c1 (centres undefined)	-	-	.	.	.
COc1ccc(/C(N)=N/OC(=O)CSc2ccc(C)cc2)cc1OC	-	-9.2	-	-	-
COc1ccc(C(=O)CCN2CCc3cc(OC)c(OC)cc3C2)cc1	-	-9.6	-32%	-	-	KCNQ2 inh confirm=-
SMILES	KCNQ2 pot	KCNQ2 inh	KCNQ2 block conf	KCNQ1 spec	CHO parental ctr	others
CCOc1ccccc1NC(=O)Cn1c(=O)n(-c2ccc(OC)cc2OC)c(=O)c2c(C)c(C(=O)N(CC)CC)sc21	.	-	.	.	.
COc1ccc(C2(C(=O)NCCc3ccccc3)CCCC2)cc1	.	-	.	.	.
Cc1nn(C(C)C(=O)O)c(=O)c2c1sc1ccccc12 (centres undefined)	.	-	.	.	.
CC(C)C(=O)NCc1cc(-c2ccccc2)no1	-	-	.	.	.
CCOc1ccccc1/C=C(\C#N)C(=O)NC1CC1	.	-	.	.	.
O=[N+]([O-])c1ccc(N2CCc3ccccc3C2)cc1	-	-7.1	-	-	-
O=C(CN1C(=O)NC2(CCCC2)C1=O)Nc1nc2ccc(F)cc2s1	-	-	.	.	.
CCOc1ccc2c(c1)C(C)=CC(C)(C)N2S(=O)(=O)c1ccc(F)cc1	.	-	.	.	.
C=CCC1(CC=C)CCCN1C(=O)C1CCC(=O)N(CCc2ccc(Cl)cc2)C1 (centres undefined)	-	-8.2	-29%	-	-	KCNQ2 inh confirm=+
Nc1nc(SCC(=O)Nc2ccc(Oc3ccccc3)cc2)n[nH]1	-	-	.	.	.
COc1ccccc1-c1cc(C(F)(F)F)nc(N2CCCC2)n1	-	-	.	.	.
Cc1ccccc1-n1c(-c2ccc(=O)[nH]n2)n[nH]c1=S	-	-	.	.	.
CC(=O)Nc1ccc(C(=O)NCC2(N3CCCCC3)CCCCC2)cc1	-	-	.	.	.
Cc1cccc(C)c1OCCNC(=O)OCc1ccccc1	-	-6.9	-	-	-

Compound activity from PubChem.
